Of roughly 8,800 targets only a part is listed; those with a hit were picked by preference. About 0.5% of all pairs of compound and target were hits. A number with no mark means an inactive call.
Columns and labels:
Experiment in all cases: log2 fold change, soluble protein after heating vs DMSO (PISA); higher = thermal stabilisation; K562 lysate, 10 uM; active = over 0.2 and 3.5 SD of the protein, either way, in both replicates (recomputed)
[1] = compound: C#Cc1cccc(Nc2ncnc3cc(OCCOC)c(OCCOC)cc23)c1 [erlotinib]
In short: (§1)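 Quantification was by TMTpro 16plex LC-MS/MS with equalised channel sums, applied to the supernatant after 21,000xg for 90 min. Samples were crude K562 extract at 1 mg/mL protein in PBS pH 7.4 with 1 mM MgCl2, treated with 10 μM compound for 30 min, heated for 3 min across 48°C-58°C, pooled and brought to 0.5% NP-40 at 4°C. Values are log-two fold changes in thermal stability relative to solvent controls, from duplicates.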

[2] = compound: C/C(=N\NC(=O)C1=CC(=CC=C1)S(=O)(=O)N2CCOCC2)/C3=C(C=CC(=C3)Cl)O
In short: as §1

[3] = compound: C1=CC(=CC=C1C2=NC3=C(N2)C=C(C=C3)C(=O)N)OC4=CC=C(C=C4)Cl
In short: as §1

[4] = compound: C1=CC2=C(C=CC(=C2)/C=C\3/C(=O)NC(=NCC4=CC=CS4)S3)N=C1
In short: as §1

[5] = compound: C1=CC2=NC=CN=C2C=C1/C=C/3\C(=O)NC(=O)S3
In short: as §1

[6] = compound: C1=CC=C(C=C1)C2=NC(=C(N2)C3=CC=NC=C3)C4=CC(=C(C=C4)Cl)O
In short: as §1

[7] = compound: C1=CC=C2C(=C1)C3=NNC4=CC=CC(=C43)C2=O
In short: as §1

[8] = compound: C1CCN(C1)C(=O)NC2=CC=CC(=C2)NC3=NC=C(C(=N3)NCCC4=CN=CN4)Br
In short: as §1

[9] = compound: C1CN(CCC1(CC2=CC=C(C=C2)Cl)N)C3=NC=NC4=C3C=CN4
In short: as §1

[10] = compound: C1COCCN1CCN2C3=CC=CC=C3N=C2NC(=O)C4=CC(=CC=C4)[N+](=O)[O-] [IRAK-1-4 Inhibitor I]
In short: as §1

[11] = compound: C=CC(=O)N1CCC[C@@H](n2nc(-c3ccc(Oc4ccccc4)cc3)c3c(N)ncnc32)C1 [ibrutinib]
In short: as §1

[12] = compound: CC(=O)c1cnc2ccc(-c3cc(Cl)c(O)c(Cl)c3)nc2c1N[C@H]1CC[C@H](CN(C)C)CC1
In short: as §1

[13] = compound: CC(C)(C)Cn1c(N)nc2ccc(-c3[nH]c(C(C)(C)C)nc3-c3ccc(F)cc3)nc21 [ralimetinib]
In short: as §1

[14] = compound: CC(C)(O)CC(=O)NCCn1ccc2ncnc(Nc3ccc(Oc4cccc(C(F)(F)F)c4)c(Cl)c3)c21
In short: as §1

[15] = compound: CC(C)C1=C2N=C(C=C(N2N=C1)NCC3=CC=CC=C3)NCCCCCCN
In short: as §1

[16] = compound: CC1=C(C(CC(=O)N1)C2=CC=C(C=C2)C(F)(F)F)C(=O)NC3=C(C=C4C(=C3)C=NN4)F
In short: as §1

[17] = compound: CC1=C(C2=C(C=C1)C(=O)C3=CC=CC=C3N2CCCN)C
In short: as §1

[18] = compound: CC1=C(C=C(C=C1)NC(=O)C2=CC(=CC=C2)C(C)(C)C#N)NC3=CC4=C(C=C3)N=CN(C4=O)C
In short: as §1

[19] = compound: CC1=C(C=C(C=C1)NC(=O)C2=CC(=CC=C2)N(C)C)NC(=O)C3=CC=C(C=C3)O
In short: as §1

[20] = compound: CC1=CC=C(C=C1)SC2=C3C=C(SC3=CN=C2)C(=O)N
In short: as §1

Sequence of UniProt P55160 (P55160 whole entry, looked up): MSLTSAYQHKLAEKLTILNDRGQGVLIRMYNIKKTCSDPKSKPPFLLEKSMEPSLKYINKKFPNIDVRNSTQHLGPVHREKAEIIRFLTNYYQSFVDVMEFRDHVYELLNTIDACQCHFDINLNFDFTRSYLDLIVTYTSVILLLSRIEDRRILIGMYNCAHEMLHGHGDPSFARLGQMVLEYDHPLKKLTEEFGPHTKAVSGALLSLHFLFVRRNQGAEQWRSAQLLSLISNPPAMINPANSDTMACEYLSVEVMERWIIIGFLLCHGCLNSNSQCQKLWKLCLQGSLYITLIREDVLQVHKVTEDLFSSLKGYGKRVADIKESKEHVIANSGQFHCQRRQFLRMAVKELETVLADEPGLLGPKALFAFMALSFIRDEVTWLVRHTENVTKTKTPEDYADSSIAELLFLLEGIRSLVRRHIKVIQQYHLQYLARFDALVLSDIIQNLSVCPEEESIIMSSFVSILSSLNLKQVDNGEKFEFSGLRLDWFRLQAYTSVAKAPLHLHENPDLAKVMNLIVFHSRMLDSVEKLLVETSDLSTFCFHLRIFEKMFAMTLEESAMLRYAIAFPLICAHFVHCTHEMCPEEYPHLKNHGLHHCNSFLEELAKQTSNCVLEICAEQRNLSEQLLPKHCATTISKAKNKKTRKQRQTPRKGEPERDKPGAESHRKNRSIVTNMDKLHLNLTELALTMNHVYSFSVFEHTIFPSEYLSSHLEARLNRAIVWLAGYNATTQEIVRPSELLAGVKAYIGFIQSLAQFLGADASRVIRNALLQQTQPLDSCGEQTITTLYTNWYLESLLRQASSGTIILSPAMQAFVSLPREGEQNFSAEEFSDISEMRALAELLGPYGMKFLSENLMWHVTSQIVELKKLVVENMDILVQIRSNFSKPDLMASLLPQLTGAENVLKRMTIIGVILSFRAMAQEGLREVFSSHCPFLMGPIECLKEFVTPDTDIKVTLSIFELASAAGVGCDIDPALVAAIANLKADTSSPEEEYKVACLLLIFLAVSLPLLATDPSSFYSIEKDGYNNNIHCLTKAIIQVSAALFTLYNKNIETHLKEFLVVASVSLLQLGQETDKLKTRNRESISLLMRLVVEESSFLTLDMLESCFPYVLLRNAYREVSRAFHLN
Sequence of UniProt Q96IY1 (Q96IY1 whole entry, looked up): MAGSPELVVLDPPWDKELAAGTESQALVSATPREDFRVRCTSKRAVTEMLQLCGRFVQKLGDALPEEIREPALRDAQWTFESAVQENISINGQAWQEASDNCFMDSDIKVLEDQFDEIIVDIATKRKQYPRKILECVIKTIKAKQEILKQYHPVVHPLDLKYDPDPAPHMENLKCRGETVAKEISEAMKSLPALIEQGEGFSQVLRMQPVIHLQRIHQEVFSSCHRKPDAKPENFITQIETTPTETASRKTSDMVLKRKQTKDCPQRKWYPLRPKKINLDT
Sequence of UniProt Q96I59 (Q96I59 whole entry, looked up): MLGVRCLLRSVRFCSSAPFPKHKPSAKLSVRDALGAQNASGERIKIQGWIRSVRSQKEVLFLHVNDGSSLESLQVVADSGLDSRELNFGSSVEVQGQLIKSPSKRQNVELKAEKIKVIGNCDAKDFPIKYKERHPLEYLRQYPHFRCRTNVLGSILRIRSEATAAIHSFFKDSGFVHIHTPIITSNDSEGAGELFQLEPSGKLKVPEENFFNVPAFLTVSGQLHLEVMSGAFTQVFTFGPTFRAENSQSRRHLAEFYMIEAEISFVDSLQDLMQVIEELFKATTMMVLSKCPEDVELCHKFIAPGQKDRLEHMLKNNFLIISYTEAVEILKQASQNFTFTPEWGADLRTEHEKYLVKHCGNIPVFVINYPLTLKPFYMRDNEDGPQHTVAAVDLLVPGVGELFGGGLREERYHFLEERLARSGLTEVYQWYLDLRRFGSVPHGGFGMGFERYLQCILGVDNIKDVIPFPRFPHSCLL
Sequence of UniProt P52948 (P52948 whole entry, looked up): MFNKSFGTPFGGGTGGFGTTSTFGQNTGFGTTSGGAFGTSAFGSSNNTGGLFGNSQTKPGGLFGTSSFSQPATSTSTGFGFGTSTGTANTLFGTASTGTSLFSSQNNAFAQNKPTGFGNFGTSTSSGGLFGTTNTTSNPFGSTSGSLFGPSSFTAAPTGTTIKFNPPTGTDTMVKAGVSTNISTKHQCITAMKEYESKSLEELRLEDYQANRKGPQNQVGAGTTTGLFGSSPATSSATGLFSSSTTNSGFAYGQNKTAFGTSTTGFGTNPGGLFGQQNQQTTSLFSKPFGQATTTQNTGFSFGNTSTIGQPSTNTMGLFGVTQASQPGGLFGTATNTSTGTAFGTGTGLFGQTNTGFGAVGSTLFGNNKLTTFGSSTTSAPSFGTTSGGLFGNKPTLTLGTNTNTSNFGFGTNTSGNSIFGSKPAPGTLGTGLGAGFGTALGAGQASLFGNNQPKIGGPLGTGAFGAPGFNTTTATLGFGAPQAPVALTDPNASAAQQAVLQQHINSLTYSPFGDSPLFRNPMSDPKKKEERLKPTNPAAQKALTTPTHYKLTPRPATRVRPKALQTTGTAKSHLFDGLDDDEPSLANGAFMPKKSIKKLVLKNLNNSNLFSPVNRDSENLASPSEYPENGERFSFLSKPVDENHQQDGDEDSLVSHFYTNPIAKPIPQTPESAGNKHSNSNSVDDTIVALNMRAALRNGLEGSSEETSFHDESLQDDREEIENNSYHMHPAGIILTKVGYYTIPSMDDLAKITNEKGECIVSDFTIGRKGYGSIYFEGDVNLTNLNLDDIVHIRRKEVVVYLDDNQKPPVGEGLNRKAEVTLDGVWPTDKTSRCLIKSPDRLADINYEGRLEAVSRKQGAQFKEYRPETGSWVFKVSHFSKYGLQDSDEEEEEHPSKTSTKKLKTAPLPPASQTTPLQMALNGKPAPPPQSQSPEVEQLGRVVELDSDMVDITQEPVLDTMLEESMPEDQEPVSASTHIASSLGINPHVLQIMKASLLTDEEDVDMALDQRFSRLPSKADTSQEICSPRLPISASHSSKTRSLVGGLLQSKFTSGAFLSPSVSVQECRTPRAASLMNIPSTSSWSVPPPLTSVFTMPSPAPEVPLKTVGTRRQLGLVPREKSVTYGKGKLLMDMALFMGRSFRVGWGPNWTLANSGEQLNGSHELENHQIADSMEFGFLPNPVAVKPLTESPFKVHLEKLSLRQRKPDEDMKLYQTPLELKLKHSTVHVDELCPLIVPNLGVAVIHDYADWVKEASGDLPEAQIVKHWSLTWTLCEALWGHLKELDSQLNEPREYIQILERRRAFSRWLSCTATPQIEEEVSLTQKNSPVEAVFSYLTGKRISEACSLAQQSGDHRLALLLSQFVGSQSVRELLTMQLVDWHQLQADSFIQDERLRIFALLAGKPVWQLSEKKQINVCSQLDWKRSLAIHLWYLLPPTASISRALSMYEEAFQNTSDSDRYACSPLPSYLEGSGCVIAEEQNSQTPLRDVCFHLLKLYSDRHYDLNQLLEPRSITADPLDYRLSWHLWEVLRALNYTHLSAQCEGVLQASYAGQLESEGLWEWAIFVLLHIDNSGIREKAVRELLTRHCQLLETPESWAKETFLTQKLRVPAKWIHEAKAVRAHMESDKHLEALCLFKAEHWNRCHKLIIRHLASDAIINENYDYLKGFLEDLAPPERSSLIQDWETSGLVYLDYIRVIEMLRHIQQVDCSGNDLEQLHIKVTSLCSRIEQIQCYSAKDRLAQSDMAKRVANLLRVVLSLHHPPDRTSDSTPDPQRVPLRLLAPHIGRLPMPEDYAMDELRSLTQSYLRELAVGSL
Sequence of UniProt Q9BPX3 (Q9BPX3 whole entry, looked up): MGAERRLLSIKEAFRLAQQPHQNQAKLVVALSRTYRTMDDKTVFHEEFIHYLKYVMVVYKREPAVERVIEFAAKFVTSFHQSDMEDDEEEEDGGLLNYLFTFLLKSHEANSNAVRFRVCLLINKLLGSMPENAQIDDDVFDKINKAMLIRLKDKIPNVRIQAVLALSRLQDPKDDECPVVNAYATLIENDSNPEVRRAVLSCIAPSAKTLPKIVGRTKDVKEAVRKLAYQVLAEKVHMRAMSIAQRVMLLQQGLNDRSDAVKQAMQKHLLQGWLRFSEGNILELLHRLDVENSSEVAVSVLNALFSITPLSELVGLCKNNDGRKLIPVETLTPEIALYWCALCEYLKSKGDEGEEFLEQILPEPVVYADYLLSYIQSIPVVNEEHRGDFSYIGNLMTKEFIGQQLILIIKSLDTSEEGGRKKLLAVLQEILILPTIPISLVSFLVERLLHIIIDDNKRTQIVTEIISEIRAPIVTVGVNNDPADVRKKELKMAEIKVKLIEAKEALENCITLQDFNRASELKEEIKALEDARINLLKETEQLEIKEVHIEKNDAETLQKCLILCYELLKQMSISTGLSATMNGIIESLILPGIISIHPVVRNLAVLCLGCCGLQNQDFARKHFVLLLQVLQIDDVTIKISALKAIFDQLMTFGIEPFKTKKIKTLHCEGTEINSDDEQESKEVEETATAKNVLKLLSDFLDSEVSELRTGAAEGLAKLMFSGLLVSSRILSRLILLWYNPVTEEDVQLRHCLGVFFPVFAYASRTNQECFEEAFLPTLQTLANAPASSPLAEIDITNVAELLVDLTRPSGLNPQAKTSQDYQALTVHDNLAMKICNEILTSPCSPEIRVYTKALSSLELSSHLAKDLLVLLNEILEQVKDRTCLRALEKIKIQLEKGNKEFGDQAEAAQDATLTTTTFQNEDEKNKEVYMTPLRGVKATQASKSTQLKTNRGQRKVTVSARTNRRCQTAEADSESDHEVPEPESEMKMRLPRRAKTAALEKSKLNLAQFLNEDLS
Sequence of UniProt P18440 (P18440 whole entry, looked up): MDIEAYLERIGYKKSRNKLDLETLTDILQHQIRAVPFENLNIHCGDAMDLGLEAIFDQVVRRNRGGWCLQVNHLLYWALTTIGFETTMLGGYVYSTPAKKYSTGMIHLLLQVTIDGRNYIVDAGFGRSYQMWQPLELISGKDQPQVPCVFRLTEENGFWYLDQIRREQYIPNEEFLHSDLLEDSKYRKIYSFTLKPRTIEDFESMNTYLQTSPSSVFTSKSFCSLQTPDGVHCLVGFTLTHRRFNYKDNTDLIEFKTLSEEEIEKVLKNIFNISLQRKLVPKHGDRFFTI

| Target | log2 fold change [1] | log2 fold change [2] | log2 fold change [3] | log2 fold change [4] | log2 fold change [5] | log2 fold change [6] | log2 fold change [7] | log2 fold change [8] | log2 fold change [9] | log2 fold change [10] | log2 fold change [11] | log2 fold change [12] | log2 fold change [13] | log2 fold change [14] | log2 fold change [15] | log2 fold change [16] | log2 fold change [17] | log2 fold change [18] | log2 fold change [19] | log2 fold change [20] |
| --- | --- | --- | --- | --- | --- | --- | --- | --- | --- | --- | --- | --- | --- | --- | --- | --- | --- | --- | --- | --- |
| NUP205 (UniProt Q92621) | 0.03 | -0.022 | -0.018 | 0.049 | -0.008 | -0.013 | -0.06 | -0.009 | 0.035 | 0.005 | 0.015 | 0.026 | 0.026 | -0.006 | -0.036 | 0.003 | 0.022 | 0.026 | 0.017 | 0.008 |
| NCKAP1L (UniProt P55160) | 0.005 | -0.06 | -0.006 | 0.196 | 0.055 | -0.032 | -0.156 | 0.06 | 0.084 | 0.06 | -0.18 | 0.021 | 0.025 | -0.04 | -0.111 | -0.051 | -0.089 | -0.012 | 0.04 | 0.025 |
| PBK (UniProt Q96KB5) | 0.012 | 0.026 | -0.044 | 0.014 | -0.014 | 0.008 | -0.001 | -0.007 | -0.011 | -0.007 | 0.006 | -0.007 | 0.005 | -0.005 | 0.029 | -0.008 | 0.015 | 0.006 | -0.013 | 0.019 |
| NCK1 (UniProt P16333) | 0.02 | 0.036 | 0.04 | -0.007 | -0.01 | -0.009 | -0.072 | -0.024 | 0.049 | 0.002 | 0.025 | -0.029 | 0.003 | 0.01 | -0.016 | 0.028 | 0.002 | -0.005 | 0.029 | 0 |
| NBN (UniProt O60934) | -0.026 | 0.068 | 0.051 | -0.004 | -0.024 | 0.013 | -0.044 | -0.005 | 0.013 | 0.007 | 0.016 | -0.003 | 0.014 | 0.01 | -0.016 | -0.007 | -0.015 | -0.021 | 0.022 | -0.016 |
| NARS2 (UniProt Q96I59) | -0.027 | -0.034 | -0.045 | 0.031 | 0.022 | -0.021 | -0.04 | 0.027 | -0.027 | -0.088 | 0.01 | 0.009 | 0.009 | 0.003 | -0.001 | 0.017 | -0.024 | -0.007 | 0.045 | 0.038 |
| NDUFA4 (UniProt O00483) | 0.038 | 0.092 | -0.012 | 0.055 | 0.009 | 0.055 | 0.046 | 0.012 | 0.001 | -0.01 | 0.007 | 0.199 | 0.022 | 0.03 | -0.068 | -0.045 | -0.036 | -0.058 | 0.009 | -0.199 |
| NCAPG (UniProt Q9BPX3) | -0.008 | -0.018 | -0.004 | -0.01 | -0.007 | 0.006 | -0.026 | 0.002 | 0.013 | -0.011 | 0.006 | 0.015 | 0.027 | -0.015 | -0.026 | -0.009 | -0.02 | 0.014 | 0.018 | 0.024 |
| NAT1 (UniProt P18440) | 0.001 | -0.011 | -0.007 | -0.136 | -0.015 | -0.011 | 0.528 (active) | -0.021 | 0.035 | -0.013 | -0.089 | -0.039 | 0.062 | 0.019 | -0.035 | -0.001 | -0.048 | 0.034 | 0.009 | 0.052 |
| MTOR (UniProt P42345) | 0.02 | 0.031 | -0.058 | -0.022 | 0.038 | 0.025 | -0.018 | -0.012 | 0.003 | 0.006 | -0.016 | 0.001 | 0.018 | -0.005 | -0.043 | 0.02 | 0.019 | 0.031 | 0.058 | -0.013 |
| NUP98 (UniProt P52948) | -0.018 | 0.017 | 0.023 | -0.026 | 0.005 | -0.079 | -0.004 | 0.015 | 0.021 | 0.002 | -0.01 | 0.047 | 0.047 | 0.022 | -0.037 | 0.034 | 0.029 | -0.022 | 0.008 | -0.017 |
| NSL1 (UniProt Q96IY1) | 0.01 | -0.004 | 0.015 | -0.001 | -0.002 | 0.01 | 0.077 | 0.001 | -0.015 | 0.026 | -0.019 | -0.002 | 0.003 | -0.052 | 0.011 | -0.066 | 0.023 | 0.009 | 0.008 | 0.036 |
| NIPSNAP3A (UniProt Q9UFN0) | 0.008 | -0.014 | 0.062 | -0.03 | 0.012 | 0.003 | 0.015 | -0.012 | 0.002 | 0.015 | -0.013 | -0.014 | -0.016 | -0.049 | 0.029 | 0.023 | -0.021 | 0.004 | 0.022 | -0.056 |
| MTA2 (UniProt O94776) | -0.025 | -0.017 | 0.019 | 0.013 | -0.012 | -0.015 | -0.023 | -0.007 | 0.021 | -0.005 | -0.014 | -0.023 | 0.03 | 0.021 | 0.032 | 0.011 | 0.018 | -0.008 | 0.043 | -0.009 |
| NUP133 (UniProt Q8WUM0) | 0.01 | -0.016 | 0.006 | 0.019 | -0.018 | 0.017 | -0.023 | -0.04 | 0.015 | 0.026 | 0.016 | -0.015 | 0.006 | 0.045 | -0.01 | 0.064 | -0.02 | 0.01 | 0.009 | -0.002 |
| OLA1 (UniProt Q9NTK5) | 0.038 | 0.031 | 0.029 | -0.02 | 0.02 | 0.007 | -0.048 | 0.022 | 0.02 | -0.02 | 0.009 | -0.002 | 0.015 | 0.03 | 0.02 | -0.023 | 0.023 | -0.004 | 0.029 | 0.014 |

Reference: the supplement of paper PMC10849652
